TDP1 cell CPT: DT40-hTDP1 cell growth loss with CPT; Potency, µM (highest dose often 46.2 µM), for inactives: top-dose activity change, negative = growth inhibition, usual class: inhibitors; chicken DT40 Tdp1-/-;hTDP1 cells + 20 nM CPT, ATP luminescence, 48 h; actives 12% (n = 420,000); also: potency is read from the fitted curve at half-maximal effect; % is scaled to controls: 0 for no effect and ±100 for the full control effect; nearly all actives have a fitted effect of over 55% in size
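Chicken DT40 Tdp1-/- cells complemented with human TDP1, 400 cells/well, exposed to compounds plus 20 nM camptothecin for at least 48 h at 37 C; viability read as ATP content by CellTiter-Glo luminescence.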
HepG2 tox: kills HepG2 cells in TGF-b inhibitor counter-screen; actives 0.76% (n = 410,000); Potency, µM (highest dose often 46.1 µM), for the others: top-dose activity change, negative = cytotoxicity, most hits filed as cytotoxic; HepG2 CAGA-GFP viability, ATP luminescence, 18 h; also: potency is read from the fitted curve at half-maximal effect
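CellTiter-Glo luminescence gave cytotoxicity after 18 hours at 37 degrees C. The cells were HepG2 CAGA-GFP in 1% FBS DMEM, stimulated with 500 pg/mL TGF-beta after compound addition. %Activity was normalised to no-cell wells (complete cell-killing) and DMSO (no toxicity), and curves were fitted and classified.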
TDP1 cell noCPT: qHTS for Inhibitors of human tyrosyl-DNA phosphodiesterase 1 (TDP1): qHTS in cells in absence of CPT. DT40 Tdp1-/- hTDP1 cells, no CPT, ATP luminescence, 48 h. Potency, µM (doses to about 46.2 µM), inactives show at the highest dose activity change, negative = growth inhibition, hits mostly inhibitors. actives 15% (n = 420,000). AID 686978, 2013; also: potency is read from the fitted curve at half-maximal effect; % is scaled to controls: 0 for no effect and ±100 for the full control effect; nearly all actives have a fitted effect of over 55% in size
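DT40 Tdp1-/-;hTDP1 cells, no CPT (DMSO vehicle only), 400 cells/well; compounds pin-transferred; ≥48 hr, 37 °C; CellTiter-Glo 30 min RT dark, luminescence read.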
TDP1 inh: inhibitors of human tyrosyl-DNA phosphodiesterase TDP1; recombinant TDP1, AlphaScreen DNA substrate cleavage; Potency, µM (titrated, usually from 130 µM), inactives show at the highest dose activity change, negative = inhibition, hits mostly inhibitors; actives 0.28% (n = 350,000); AID 485290; also: potency is read from the fitted curve at half-maximal effect; % is scaled to controls: 0 for no effect and ±100 for the full control effect; nearly all actives have a fitted effect of over 40% in size
Target sequence (Q9NUW8 whole entry, looked up): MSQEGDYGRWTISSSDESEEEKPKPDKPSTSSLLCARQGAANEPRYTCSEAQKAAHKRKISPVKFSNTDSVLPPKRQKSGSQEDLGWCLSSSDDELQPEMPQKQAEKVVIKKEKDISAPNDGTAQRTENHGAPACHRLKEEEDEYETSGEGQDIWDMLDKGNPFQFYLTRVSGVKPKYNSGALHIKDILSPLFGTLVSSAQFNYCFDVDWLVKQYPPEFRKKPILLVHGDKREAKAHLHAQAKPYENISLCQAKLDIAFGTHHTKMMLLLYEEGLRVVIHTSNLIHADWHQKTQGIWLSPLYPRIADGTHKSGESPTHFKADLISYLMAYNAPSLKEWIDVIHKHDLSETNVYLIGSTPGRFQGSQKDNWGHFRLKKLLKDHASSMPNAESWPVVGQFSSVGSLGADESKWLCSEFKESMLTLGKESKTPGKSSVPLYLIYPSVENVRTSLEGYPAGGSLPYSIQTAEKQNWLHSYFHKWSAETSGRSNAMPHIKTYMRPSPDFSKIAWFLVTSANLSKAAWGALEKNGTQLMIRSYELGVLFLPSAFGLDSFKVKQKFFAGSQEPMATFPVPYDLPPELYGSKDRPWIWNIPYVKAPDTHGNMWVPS
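Enzyme-compound mixtures sat 15 min at room temperature, followed by a 5 min reaction with 15 nM final substrate and 10 min with AlphaScreen beads. Recombinant human Tdp1 was used at 1 nM final.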
IL-1B inflam inh: inflammasome signaling inhibition, IL-1 beta readout; actives 4.7% (n = 360,000); AID 743279; activity change, % at 57.5 µM; THP-1 LPS/ATP IL-1B secretion, AlphaLISA, 16 h; hits give low values; in the data active = activity change below about -50%; inconclusive = mostly about -30% to -49%; also: % is scaled to controls: 0 for no effect and ±100 for the full control effect
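Secreted IL-1B measured by AlphaLISA bead assay after 16 h compound exposure of THP-1 cells; compounds (final up to 57.5 uM) added 1 h before LPS (250 ng/mL) and ATP (1.25 mM) stimulation; lower signal means less secretion.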
TGFb inhibitor: TGF-b pathway inhibition | AID 588855 | Potency, µM (highest dose often 46.1 µM), for inactives: at the top dose activity, negative = inhibition, actives largely listed as inhibitors | actives 1.2% (n = 410,000) | HepG2 CAGA-GFP TGF-b/SMAD3 reporter, GFP fluorescence, 18 h; TGF-beta stimulated, 500 pg/mL final; also: potency is read from the fitted curve at half-maximal effect; % is scaled to controls: 0 for no effect and ±100 for the full control effect; nearly all actives have a fitted effect of over 65% in size
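Per well, imaged GFP fluorescence of HEPG2 CAGA-GFP cells gives the signal; cells get compound, then TGF-beta (500 pg/mL final), 18 h at 37 degrees C; %Activity versus -TGF-beta and +DMSO controls.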
The depositor's hits bear a star; [ ] = another dose, or the depositor's remark. Hits are enriched below; roughly 18% of the tested compounds scored in any of these assays. Unless noted, calls follow the shape of the dose curve; as a rule, active = well fitted curve in the direction sought with a large enough effect; inconclusive = small, poorly fitted or top-dose-only effect, or another doubt; inactive = no such curve, though single readings can be large; an effect the other way counts as inactive or inconclusive.

Results for O=C(Nc1ccn(CCCN2CCN(c3ccccc3)CC2)c(=O)n1)OCc1ccccc1 ?
TDP1 cell CPT: inconclusive; HepG2 tox: -25%; TDP1 cell noCPT: 15µM*; IL-1B inflam inh: -23; TGFb inhibitor: -17%

What do the screens show for `O=C(Nc1cc(Cl)ccc1F)C1=COCCO1`?
TDP1 cell CPT: -29%; HepG2 tox: 7%; TDP1 cell noCPT: -11%; IL-1B inflam inh: 0; TGFb inhibitor: 8%

Results for Cc1ccc(Cl)cc1N1CCN(S(=O)(=O)c2c(C)[nH]c(C)c2C(=O)N2CCCCC2)CC1 ?
TDP1 cell CPT: 16µM*; HepG2 tox: -27%; TDP1 cell noCPT: inconclusive; TDP1 inh: 9%; IL-1B inflam inh: inconclusive; TGFb inhibitor: inconclusive

What do the screens show for `CCCCN(C(=O)Cc1ccc(S(=O)(=O)N2CCOCC2)s1)c1ccccc1`?
TDP1 cell CPT: inconclusive; HepG2 tox: -8%; TDP1 cell noCPT: 21µM*; TDP1 inh: -15%[0.505 µM]; IL-1B inflam inh: 22; TGFb inhibitor: inconclusive

Results for CCOc1ccc(N2C(=O)c3n[nH]c(-c4cccs4)c3C2c2cccc(F)c2)cc1 (configuration not stated) ?
TDP1 cell CPT: inconclusive; HepG2 tox: 11µM*; TDP1 cell noCPT: inconclusive; TDP1 inh: 7%; TGFb inhibitor: inconclusive

How did O=C(c1ccco1)N1CCC(c2nc3c(nnn3Cc3c(Cl)cccc3Cl)c(=O)[nH]2)CC1 do in these assays?
TDP1 cell CPT: -18%; HepG2 tox: 0%; TDP1 cell noCPT: inconclusive; TDP1 inh: 1%; IL-1B inflam inh: 17; TGFb inhibitor: 6%

How did COc1ccc(Cc2nnc(SCC(=O)NC3(C#N)CCCCC3)n2N)cc1 do in these assays?
TDP1 cell CPT: 7%; HepG2 tox: -8%; TDP1 cell noCPT: -23%; TDP1 inh: 0%; IL-1B inflam inh: -14; TGFb inhibitor: -2%

How did O=C(c1cccc(N2C(=O)C3C4C=CC(C4)C3C2=O)c1)N1CCN(c2ccccc2)CC1 (configuration not stated) do in these assays?
TDP1 cell CPT: 3%; HepG2 tox: 5%; TDP1 cell noCPT: -14%; TDP1 inh: 5%; IL-1B inflam inh: inconclusive; TGFb inhibitor: -8%

Results for O=c1cnc2cnc(N3CCOCC3)nc2n1C[C@H]1CCCO1 ?
TDP1 cell CPT: -4%; TDP1 cell noCPT: -29%

How did COc1cc(C(=O)NC2CC(C)(C)NC(C)(C)C2)cc(OC)c1OC do in these assays?
TDP1 cell CPT: 34%; HepG2 tox: -14%; TDP1 cell noCPT: 0%; TDP1 inh: -2%; IL-1B inflam inh: 13; TGFb inhibitor: -19%

How did Cc1ccc(S(=O)(=O)N(C)c2ccc(OC(=O)c3cc(=O)[nH]c4ccccc34)cc2)cc1 do in these assays?
TDP1 cell CPT: inconclusive; HepG2 tox: -11%; TDP1 cell noCPT: inconclusive; TDP1 inh: 4%; IL-1B inflam inh: 30; TGFb inhibitor: -7%

Results for S=C(N/N=C/c1ccccc1Cl)Nc1cccc(Cl)c1Cl ?
TDP1 cell CPT: inconclusive; HepG2 tox: -23%; TDP1 cell noCPT: 10µM*; IL-1B inflam inh: 24; TGFb inhibitor: -14%

Results for Cc1ccc(NC(=S)c2nc3ccccc3[nH]2)c(C)c1 ?
TDP1 cell CPT: inconclusive; HepG2 tox: -23%; TDP1 cell noCPT: inconclusive; TDP1 inh: 8%; IL-1B inflam inh: 2; TGFb inhibitor: -19%

How did CCCCNC(=O)c1nc(C2CCN(S(=O)(=O)c3c(F)cccc3F)CC2)oc1-c1cccc(C(F)(F)F)c1 do in these assays?
TDP1 cell CPT: 7%; HepG2 tox: 0%; TDP1 cell noCPT: -10%; IL-1B inflam inh: 0; TGFb inhibitor: -24%

How did CCC(C(=O)NCCCN1CCCCCC1)n1nc(C)c2sc3ccccc3c2c1=O (configuration not stated) do in these assays?
TDP1 cell CPT: -1%; HepG2 tox: 3%; TDP1 cell noCPT: 26%; TDP1 inh: 7%; IL-1B inflam inh: 0; TGFb inhibitor: 2%

Results for O=C(NC1(Cc2ccccc2)CCN(CCc2cccs2)C1=O)c1ccccc1 (configuration not stated) ?
TDP1 cell CPT: 26µM*; HepG2 tox: -18%; TDP1 cell noCPT: inconclusive; TDP1 inh: 0%; IL-1B inflam inh: -13; TGFb inhibitor: 5%

What do the screens show for `OCCN1CCN(c2nc(N3CCCCC3)nc(N3CCCCC3)n2)CC1`?
TDP1 cell CPT: inconclusive; HepG2 tox: -35%; TDP1 cell noCPT: 18µM*; TDP1 inh: -3%; IL-1B inflam inh: -28; TGFb inhibitor: -2%

How did O=C(C[N+]12CCCc3cccc(c31)CCC2)c1ccc2ccc3cccc4ccc1c2c34 do in these assays?
TDP1 cell CPT: 6.3µM*; HepG2 tox: 5%; TDP1 cell noCPT: 5µM*; TGFb inhibitor: -11%

Results for O/N=C1\CC/C(=N\O)c2nn(-c3ccc(Cl)cc3Cl)nc21 ?
TDP1 cell CPT: 26µM*; HepG2 tox: -25%; TDP1 cell noCPT: inconclusive; TDP1 inh: 3%; IL-1B inflam inh: -51*; TGFb inhibitor: -2%

What do the screens show for `CC(O)(c1cccnc1)c1nc(-c2ccc3ccccc3c2)cs1` (configuration not stated)?
TDP1 cell CPT: 21µM*; HepG2 tox: -10%; TDP1 cell noCPT: 23µM*; IL-1B inflam inh: 5; TGFb inhibitor: -31%

Results for O=C(Nc1cccnc1)c1ccc(CN2CCc3ccccc3C2)cc1 ?
TDP1 cell CPT: inconclusive; HepG2 tox: -23%; TDP1 cell noCPT: 16µM*; TDP1 inh: 2%; IL-1B inflam inh: 0; TGFb inhibitor: -20%
